Assay outcomes: PubChem BioAssay, National Center for Advancing Translational Sciences (NCATS)
Tau fluor cs – counter-screen for tau fibril formation inhibitors. tau K18 P301L Alexa594 fluorescence, heparin fibrillization. Potency, µM (highest dose often 57.7 µM). 280,000 compounds, 0.93% hits; note: nearly all actives have a fitted effect of over 55% in size
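Human K18 P301L tau (15 uM unlabeled plus 0.24 uM Alexa 594-labeled, final) in 100 mM sodium acetate pH 7 was mixed with compound and 20 uM heparin and incubated 6 hr at 37 C.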
Tau ThT inhib – inhibitors of human tau fibril formation, thioflavin T binding; P10636; recombinant tau K18 P301L (four-repeat tau fragment), heparin-induced fibrillization, ThT fluorescence; Potency, µM (series often up to 57.4 µM), hits mostly inhibitors; 270,000 compounds, 2.1% hits; note: nearly all actives have a fitted effect of over 55% in size
Target sequence (P10636 561-689 P618L limits assumed): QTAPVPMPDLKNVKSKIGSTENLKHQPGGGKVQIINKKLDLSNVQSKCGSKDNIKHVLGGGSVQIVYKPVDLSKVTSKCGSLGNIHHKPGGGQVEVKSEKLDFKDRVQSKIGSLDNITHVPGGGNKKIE
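Heparin-induced (20 uM) aggregation of recombinant human K18 P301L tau, 15 uM unlabeled with 0.24 uM labeled, pH 7 acetate buffer, 6 hr at 37 C with compound. Fibrils quantified by 30 uM ThT fluorescence after 1 hr ambient incubation.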
Tau FP inhib – blocks human tau fibril formation measured by polarization; P10636; K18 P301L tau heparin fibrillization, Alexa594 FP, 6 h; Potency, µM (series often up to 57.7 µM), most hits filed as inhibitors; 280,000 compounds, 0.39% hits; AID 1468; note: nearly all actives have a fitted effect of over 55% in size
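Quantitative HTS format: compounds meet 15 uM recombinant K18 P301L tau and Alexa 594-tau tracer in 100 mM sodium acetate pH 7; 20 uM heparin triggers fibrillization at 37 C over 6 hr; FP gives the signal.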
RORg inh – ROR gamma (mouse) transcription inhibition | AID 2551 | Potency, µM (highest dose often 53.6 µM), most hits filed as inhibitors | P51450 | Drosophila S2 Gal4-RORgamma UAS-luciferase reporter, 20 h | 310,000 compounds, 5.4% hits; note: nearly all actives have a fitted effect of over 60% in size
Target sequence (P51450 whole entry, looked up, the tested form may be a part): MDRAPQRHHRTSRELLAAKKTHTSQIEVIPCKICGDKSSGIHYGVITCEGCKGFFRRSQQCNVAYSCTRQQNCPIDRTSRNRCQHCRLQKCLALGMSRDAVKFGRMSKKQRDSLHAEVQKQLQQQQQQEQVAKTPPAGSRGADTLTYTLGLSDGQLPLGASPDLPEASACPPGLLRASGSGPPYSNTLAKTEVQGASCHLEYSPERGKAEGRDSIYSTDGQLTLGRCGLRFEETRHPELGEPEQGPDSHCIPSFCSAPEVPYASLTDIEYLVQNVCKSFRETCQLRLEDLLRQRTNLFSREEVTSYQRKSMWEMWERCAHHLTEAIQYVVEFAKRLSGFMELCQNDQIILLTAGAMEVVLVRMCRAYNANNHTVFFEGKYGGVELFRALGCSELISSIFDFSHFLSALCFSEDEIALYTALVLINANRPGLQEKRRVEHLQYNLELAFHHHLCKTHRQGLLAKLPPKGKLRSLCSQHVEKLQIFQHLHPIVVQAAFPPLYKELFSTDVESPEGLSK
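Read-out: Photinus luciferase luminescence; inhibitors lower reporter signal. Insect Schneider cells with Gal4-ROR gamma fusion under metallothionein promoter, UAS reporter; 700 uM final copper sulfate induction, 20 hr, ambient temperature.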
Gal4-VP16 FLuc – Gal4-VP16 reporter inhibition counter-screen; Drosophila S2 Gal4-VP16 UAS-luciferase, luminescence, 20 h; Potency, µM (highest dose often 53.6 µM), actives largely listed as inhibitors; 310,000 compounds, 3.5% hits; AID 2546;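 note: Gal4-VP16 expression switched on by copper sulfate through the metallothionein promoter; nearly all actives have a fitted effect of over 50% in size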
Hits are given with their value; n = inactive; u = inconclusive; x = no result shown; ! = not confirmed by another sample; [ ] = remark or other dose. The list is not random: actives were taken first. Their share in the collection is about 7.3%. Calls come from the whole dose curve; as a rule, active = well fitted curve in the direction sought with a large enough effect; inconclusive = small, poorly fitted or top-dose-only effect, or another doubt; inactive = no such curve, though single readings can be large; an effect the other way counts as inactive or inconclusive.

SMILES | Tau fluor cs | Tau ThT inhib | Tau FP inhib | RORg inh | Gal4-VP16 FLuc
Cc1nc(N2CCC(C)CC2)c2oc3ccccc3c2n1 | n | u | n | 12.6µM | u
COc1c(O)cc2oc3cc(O)c(CC=C(C)C)c(O)c3c(=O)c2c1CC=C(C)C | 2.8µM[quencher] | u | 2.8µM | u | 25µM!
CCc1nnc(NC(=O)c2sc3nc4c(cc3c2N)CCCCCC4)s1 | n | u | n | u | u
COc1cc(/C=N/NC(=O)c2cccc([N+](=O)[O-])c2)ccc1OCc1ccc(C)cc1 | n | u | u | 2.5µM | n
Cc1ccsc1/C=N/NC(=S)NCc1ccccc1 | u | n | n | 0.022µM | n
Cc1nn(Cc2ccccc2)c(C)c1N | n | n | n | n | n
CCOC(=O)c1c(S(=O)(=O)N2CCC(C(=O)NCc3ccc(F)cc3)CC2)c(C)n(C)c1C | n | n | n | x | x
COc1ccc(COc2cc(-c3cccc(OC)c3)nc3ccc(NC(=O)c4ccc(Cl)cc4)cc23)cc1 | n | n | 20µM | n | n
CC(NC(N)=O)C(=O)Nc1ccc(Cl)c(S(=O)(=O)Nc2ccc(Br)cc2)c1 (configuration not stated) | n | n | n | 6.31µM | 3.16µM
O=C1C(NS(=O)(=O)c2cccs2)=C(N2CCN(c3cccc(Cl)c3)CC2)C(=O)c2ccccc21 | 8.9µM[quencher] | 4µM | u | n | n
Nc1nn(-c2ccccc2)c(N)c1N=Nc1cccc(F)c1 | n | 10µM | n | n | n
COc1ccc(Cl)cc1NC(=O)c1cc(-c2ccc3c(c2)OCO3)on1 | n | n | n | x | x
O=C(O)CCC/C=C\C[C@@H]1[C@@H](/C=C/[C@@H](O)COc2cccc(C(F)(F)F)c2)[C@H](O)C[C@@H]1O | n | n | n | n[10 µM] | n
Cc1ccc(Cl)cc1N1CCN(C(=O)c2cc(S(=O)(=O)N3CCCC3)c[nH]2)CC1 | u | u | n | x | x
CCOC(=O)c1c(NC(=O)c2ccccc2)sc2c1CCc1ccccc1-2 | n | u | u | n | n
O=C(c1ccccc1)c1nc[nH]c1C(=O)Nc1ccccc1 | n | n | n | 0.71µM | 1.6µM
N#Cc1ccccc1NC(=O)COC(=O)CCc1ccccc1 | x | x | x | n | n
CCC(Cn1nnc2ccccc2c1=O)NC(=O)Nc1cc(Cl)ccc1OC (configuration not stated) | n | n | n | x | x
CC(C)(C)OC(=O)CNC(=O)c1nc[nH]c1C(=O)NCC(=O)OC(C)(C)C | n | n | n | n | n
COC(=O)C(C)CCCC(C)CCCC(C)CCCC(C)C (configuration not stated) | x | x | x | n | n
NS(=O)(=O)c1ccc(NC(=S)N2CCc3ccccc32)cc1 | x | x | x | n | n
N#Cc1ccc(CN2CCCC3(CCN(C(=O)c4cccc(F)c4)CC3)C2)cc1 | x | x | x | n | n
COc1ccc(-c2cc(C)no2)cc1S(=O)(=O)NCCCN1CCCCCC1 | x | x | x | n | n
Cc1ccc(OC(=O)c2ccncc2)c(C)c1 | x | x | x | n[1.91 µM] | n
COc1cccc(/C=N/n2c(C)nc3ccccc3c2=O)c1O | n | n | n | 3.16µM | 15.8µM
SMILES | Tau fluor cs | Tau ThT inhib | Tau FP inhib | RORg inh | Gal4-VP16 FLuc
COc1ccc(S(=O)(=O)Nc2ccc(S(=O)(=O)Nc3cc(C)nc(C)n3)cc2)cc1OC | x | x | x | n | n
CC(=O)c1cccc(NC(=O)c2ccc3c(=O)n4c(nc3c2)CCCCC4)c1 | n | n | n | 2.51µM | 5.01µM
COc1ccc(CN=Cc2[nH]c3ccc(Br)c(Cl)c3c2O)cc1 | u | 16µM | u | u | n
Cc1ccc2ccccc2c1NC(=O)c1ccco1 | x | x | x | n | n
CC(C)c1ccc(NC(=S)Nc2ccc(OC(F)(F)F)cc2)cc1 | n | n | n | 8.91µM | 11.2µM
CC(=O)c1c(C)[nH]c(C(=O)Nc2nc(-c3ccc(-c4ccccc4)cc3)cs2)c1C | u | n | 40µM | n | u
COc1ccccc1/C=C/C(=O)Nc1ccc2c(c1)CCC2 | u | u | n | n | n
Cc1ccc(NC(=O)CNc2ccc(Cl)c(Cl)c2)cc1S(=O)(=O)N(C)C | 16µM[quencher] | n | n | u | u
CCCCN=C1NN=C(c2ccc3c(c2)OCCO3)CS1 | n | u | n | 4.47µM | 7.94µM
O=C1CSC(=S)N1/N=C/c1cc(Br)ccc1O | x | x | x | 11µM | u
CC(C)C[C@H](NC(=O)c1[nH]cnc1C(=O)N[C@@H](Cc1ccccc1)C(=O)OCc1ccccc1)C(=O)OCc1ccccc1 | x | x | x | 11µM | 11µM
COc1ccc(-n2ncc3c(N(C)C4CCCCC4)ncnc32)cc1 | x | x | x | 0.25µM | 8.9µM
CNC(=S)N/N=C(\C)c1ccc(Cl)c(Cl)c1 | n | n | n | 2.82µM | 7.08µM
CCN(CC)c1ccc(/C=C(\C#N)C(N)=S)cc1 | u | 4.5µM | n | u | n
Cc1ccc(S(=O)(=O)c2nc(Nc3ccccc3)sc2Cl)cc1 | 14µM[quencher] | n | u | n | u
O=[N+]([O-])c1c(Nc2cccc(O)c2)cc(Cl)c2nonc12 | x | x | x | n[1.91 µM] | u
COc1cc(O)c(C(CC(=O)N2CCN(c3ccccc3)CC2)c2ccc(N(C)C)cc2)c(OC)c1 (configuration not stated) | n | n | n | n | n
COc1cccc2cc(/C(C)=N/Nc3nc(-c4cc(C)ccc4C)cs3)c(=O)oc12 | u | u | n | 0.79µM | n
COCCNC(=S)N/N=C1\CC(C)CC(C)(C)C1 (configuration not stated) | n | n | n | 1µM | 3.5µM
Oc1c(Br)cc(Br)cc1C=Nc1ccc2c(c1)OCO2 | n | 20µM | u | 17.8µM | u
CCCCNc1nc(C)nc2c1nc(-c1ccccc1)n2CC1CCCN1CC (configuration not stated) | n | n | n | u | n
CCC1(C)Cc2ccccc2C(=S)N1 (configuration not stated) | n | n | n | 8.91µM | u
COc1ccc(/C=C/c2nc(-c3ccccc3O)n[nH]2)cc1OC | 15.8µM[quencher] | n | u | n | u
CCOc1ccc(N=C(C)C2=C(O)c3ccccc3C2=O)cc1 | u | x | n | n | n
Cc1ccccc1-c1ccc2ncnc(N(C)C)c2c1 | x | x | x | u | n
SMILES | Tau fluor cs | Tau ThT inhib | Tau FP inhib | RORg inh | Gal4-VP16 FLuc
C/C(N=Nc1nc2ccccc2s1)=N\Nc1ccccc1O | u | x | n | 8.9µM | n
CC1CCN(C(=O)N2c3ccccc3Sc3ccccc32)CC1 | n | n | n | n | n
COc1c(-c2coc3cc4c(cc3c2=O)CC(O)C(C)(C)O4)ccc2c1C=CC(C)(C)O2 (configuration not stated) | n | n | n | 1.12µM | n
CN1CC=C2C(C#N)=C(N)C(C#N)(C#N)C(c3ccsc3)C2C1 (configuration not stated) | n | 16µM | u | n | n
O=c1c2ccccc2sn1-c1cc(S(=O)(=O)N2CCOCC2)ccc1N1CCOCC1 | n | u | u | u | u
CCOc1ccc(N(CC(=O)NCc2ccc(F)cc2)C(=O)c2snc(C(N)=O)c2N)cc1 | x | x | x | n | n
C[C@@](O)(/C=C/[C@H]1CC=CC(=O)O1)[C@@H](C[C@@H](O)\C=C/C=C\C=C\CO)OP(=O)(O)O | n[11.6 µM] | u | u | n[10 µM] | n[10 µM]
O=C(NCCNc1ccc(Cl)cc1[N+](=O)[O-])c1cccnc1 | n | u | n | u | u
